The record followed here is PubChem BioAssay (NCATS).

SMILES strings stand for the structures. Records with an inconclusive call do not appear. A call without a number means that no potency is given here. Calls of active or inactive are those of the source. Calls follow the shape of the dose curve; as a rule, active = well fitted cell-killing curve with a large enough effect; inconclusive = small, poorly fitted or top-dose-only effect; inactive = no such curve, though single readings can be large or run the other way.

The assay in a line: qHTS of pediatric cancer cell lines to identify multiple opportunities for drug repurposing: Primary screen for Rh30 cells (AID 1347107). Also: nearly all actives have a fitted effect of over 75% in size. The note with it: Rh30 rhabdomyosarcoma viability, CellTiter-Glo luminescence, 48 h; series mostly up to 46 µM. The text has this:
Drug repurposing or repositioning has been offered as a strategy for drug development in oncology programs. This approach has special potential for childhood cancers and other rare or orphan diseases, where the expected return on new drug development has been a disincentive to pharmaceuticals.
In this project we exploit the poly-pharmacology of drugs to discover new indications via phenotypic screening of a panel of 19 well-characterized cell lines derived from solid tumors seen in children and adolescents. The goal is to identify approved drugs with previously unrecognized anticancer properties that has the potential to reveal new mechanisms and biological processes involved in carcinogenesis or drug resistance. We employed a titration-based paradigm (quantitative high-throughput screening or qHTS), where all compounds were tested at multiple concentrations for their effect on cell viability. Concentration-response curves (CRCs) were derived directly from the primary screen, and both potency and efficacy values were used to identify compounds with robust bioactivity profiles. We screened the NIH Chemical Genomics Center (NCGC) Pharmaceutical Collection (NPC) and Mechanism Interrogation Plate (MIPE) small molecule collections of approved and investigational compounds against these cell lines; and measured metabolically active cells after 48 hours of compound treatment as a proxy for cell viability.
Assay Submitter: Nathalia J. Martinez, National Center for Advancing Translational Sciences, National Institutes of Health, Rockville, MD, USA; email: natalia.martinez@nih.gov
[1] Shen, M et al. Quantitative high-throughput phenotypic screening of pediatric cancer cell lines identifies multiple opportunities for drug repurposing. Oncotarget 2017 Dec 19;9(4):4758-4772. PMID 29435139.
The cells were obtained from University of North Carolina (UNC), Pediatric Preclinical Testing Program (PPT), and Coriell Institute (CI).
qHTS cell viability assay:
Cells were assayed in growth media at a density of 500-1,000 cells/well. Five microliters of cells were dispensed into 1,536-well, white, solid-bottom, TC-treated plates (Greiner Bio One) using a multidrop dispenser and incubated at 37 degrees C, 5% CO2, under a humidified atmosphere for 5 hours. Twenty-three nanoliters of compounds and controls (neutral control DMSO or positive control bortezomib at final concentration of 2.3 µM) were subsequently transferred by Kalypsys pintool. For primary screens, the MIPE collection was tested at 11-point dilutions (final concentrations range from 0.78 nM to 46 µM) and the NPC collection at 8-point dilutions (final concentrations range from 0.59 nM to 46 µM). Compounds tested in follow-up screens were assayed at 11-point dilutions. Cells were incubated for 48 hours, followed by addition of 3 µL of CellTiter-Glo (Promega). After a 15 min incubation at room temperature, samples were analyzed for luminescence intensity using a ViewLux High-throughput CCD imager equipped with clear filters.
For orientation: qHTS replaces the single test concentration by a dilution series.
In the case of `C1COC(NC(C2CC2)C2CC2)=N1`, the Potency entry was “inactive”.
For the molecule `CCC(C)n1ncn(-c2ccc(N3CCN(c4ccc(OC[C@H]5CO[C@](Cn6cncn6)(c6ccc(Cl)cc6Cl)O5)cc4)CC3)cc2)c1=O` (stereo not given in full), the Potency result was “inactive”.
For `C#Cc1cccc(Nc2ncnc3cc(OCCOC)c(OCCOC)cc23)c1`, the Potency entry was “inactive”.
Then `CC(C=CC1=C(C)CCCC1(C)C)=CC=CC(C)=CC(=O)O`, with “inactive”.
As to `Nc1nc2ccc(OC(F)(F)F)cc2s1`, the Potency result was “inactive”.
For `CNC(=O)c1ccc(N2C(=S)N(c3ccc(C#N)c(C(F)(F)F)c3)C(=O)C2(C)C)cc1F`, the Potency entry was “inactive”.
In the case of `c1ccc(-c2nn3c(c2-c2ccnc4cc(OCCN5CCOCC5)ccc24)CCC3)nc1`, the Potency entry was “inactive”.
Consider `COc1ccc(-c2oc3cc(OC)ccc3c2C(=O)c2ccc(C#N)cc2)cc1`, for which the Potency result was “inactive”.
Consider `NC(=O)c1ccc(-c2nc(-c3ccc4c(c3)OCO4)c(-c3ccccn3)[nH]2)cc1`, for which the Potency entry is “inactive”.
In the case of `COc1ccc(-c2ccc3c(N4CCOCC4)nc(N4C[C@@H](C)O[C@@H](C)C4)nc3n2)cc1CO`, the Potency result is “inactive”.
`CCCC(CCC)C(=O)O`: the Potency entry was “inactive”.
In the case of `CN(C)c1ccc(Nc2nc(N)n(C(=O)c3c(F)cccc3F)n2)cc1`, the Potency entry was “inactive”.
Then `CC(C)(Sc1ccc(CCN(CCCCC2CCCCC2)C(=O)NC2CCCCC2)cc1)C(=O)O`, with “inactive”.
`CS(=O)(=O)c1ccc(C(=O)Nc2ccc(Cl)c(-c3ccccn3)c2)c(Cl)c1`: the Potency entry was “inactive”.
As for `Cc1cccc(-c2nn(C(=S)Nc3ccccc3)cc2-c2ccnc3ccccc23)n1`, the Potency entry was “inactive”.
Then `O=C1CCC(N2C(=O)c3ccccc3C2=O)C(=O)N1` (stereo not given), with “inactive”.
Then `Cc1cnc(Nc2ccc(OCCN3CCCC3)cc2)nc1Nc1cccc(S(=O)(=O)NC(C)(C)C)c1`, with “inactive”.
Consider `O=c1n(CCCN2CCN(c3cccc(Cl)c3)CC2)nc2ccccn12`, for which the Potency entry is “inactive”.
In the case of `O=C(O)CCc1ccc(NCc2cccc(Oc3ccccc3)c2)cc1`, the Potency entry is “inactive”.
On to `Cc1oncc1C(=O)Nc1ccc(C(F)(F)F)cc1`, for which the Potency entry was “inactive”.
As to `O=c1ncn2nc(Sc3ccc(F)cc3F)ccc2c1-c1c(Cl)cccc1Cl`, the Potency entry is “inactive”.
In the case of `C[C@]12CCC(=O)C=C1CC[C@@H]1[C@@H]2[C@@H](O)C[C@@]2(C)[C@H]1CC[C@]2(O)C(=O)CO`, the Potency result was “inactive”.
For `CCn1c(-c2nonc2N)nc2c(C#CC(C)(C)O)ncc(OC[C@H]3CCCNC3)c21`, the Potency result is “inactive”.
Under `Cc1ccccc1C(OCCN(C)C)c1ccccc1` (stereo not given) stands “inactive”.
Turning to `OC[C@H](Cc1ccccc1)Nc1nc(Oc2ccc3c(c2)CCC3)nc2c1ncn2Cc1ccc(-c2ccccc2)cc1`, the Potency entry is “inactive”.
Consider `NCCCC(N)(C(=O)O)C(F)F` (stereo not given), for which the Potency result was “inactive”.
On to `CCOc1ccn(-c2ccc(F)cc2)c(=O)c1C(=O)Nc1ccc(Oc2ccnc(N)c2Cl)c(F)c1`, for which the Potency entry is “inactive”.
With `CCOC(=O)C1=C[C@]2(CC)CCCN3CCc4c(n1c1ccccc41)[C@@H]32`, the Potency entry is “inactive”.
As for `O=C(O)[C@@H](c1ccc(OCc2ccc3ccccc3n2)cc1)C1CCCC1`, the Potency result was “inactive”.
As for `Cc1ccnc(NS(=O)(=O)c2ccc(NC(=O)Nc3ccc(S(=O)(=O)Nc4nccc(C)n4)cc3)cc2)n1`, the Potency entry is “inactive”.
Then `CN(C)c1ccc(C2Nc3ccc4ccccc4c3C3=C2C(=O)CC(C)(C)C3)cc1Br` (stereo not given), with “inactive”.
Take `Oc1ccc(C2CNCCc3c2cc(O)c(O)c3Cl)cc1` (stereo not given): the Potency result was “inactive”.
For the molecule `NS(=O)(=O)c1cc2c(cc1Cl)NC=NS2(=O)=O`, the Potency entry was “inactive”.
Turning to `NC(=O)c1ccc(-c2nc(-c3ccc4c(c3)OCCO4)c(-c3ccccn3)[nH]2)cc1`, the Potency entry was “inactive”.
Then `Cc1ccc(N(CC2=NCCN2)c2cccc(O)c2)cc1`, with “inactive”; and `CCc1ccc(CCOc2ccc(CC3SC(=O)NC3=O)cc2)nc1` (stereo not given), with “inactive”; and `CNC[C@H](O)c1cccc(O)c1`, with “inactive”.
Regarding `OCCn1cc(-c2cnc3nnn(Cc4ccc5ncccc5c4)c3n2)cn1`, the Potency result was “inactive”.
Under `NC(=O)c1ccc(I)c([N+](=O)[O-])c1` stands “inactive”.
`Cn1c(=O)c(F)c(Nc2ccc(I)cc2F)c2c(=O)n(C[C@@H](O)CO)cnc21`: the Potency result is “inactive”.
